High-throughput results from PubChem.
An excerpt weighted towards active compounds, which were near 7.5% of everything screened.
HCV inh: inhibitors of hepatitis C virus infection. 3.4% of 340,000 active. Potency, µM (top dose mostly 41.8 µM), without a hit: at the top dose activity change, negative = inhibition, hits mostly inhibitors. AID 651820. Huh7.5.1 HCVcc-Cre infection, luciferase reporter, 44 h; also: potency is read from the fitted curve at half-maximal effect
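Reporter virus HCVcc-Cre (~0.5 moi) infects cells exposed to compound; seeding density 1,000 cells/well with 4 h settling beforehand. Luminescence, 15 sec read, taken 44 h post-infection following a 15 min RT substrate incubation.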
Giardia FBPA inh: blocks Giardia fructose-bisphosphate aldolase activity | purified Giardia FBPA | Potency, µM (top dose mostly 59.6 µM), for the others: at the top dose activity, negative = inhibition, actives largely listed as inhibitors | 0.71% of 290,000 active; also: potency is read from the fitted curve at half-maximal effect; nearly all actives have a fitted effect of over 55% in size
Target sequence (A8B2U2 whole entry, looked up): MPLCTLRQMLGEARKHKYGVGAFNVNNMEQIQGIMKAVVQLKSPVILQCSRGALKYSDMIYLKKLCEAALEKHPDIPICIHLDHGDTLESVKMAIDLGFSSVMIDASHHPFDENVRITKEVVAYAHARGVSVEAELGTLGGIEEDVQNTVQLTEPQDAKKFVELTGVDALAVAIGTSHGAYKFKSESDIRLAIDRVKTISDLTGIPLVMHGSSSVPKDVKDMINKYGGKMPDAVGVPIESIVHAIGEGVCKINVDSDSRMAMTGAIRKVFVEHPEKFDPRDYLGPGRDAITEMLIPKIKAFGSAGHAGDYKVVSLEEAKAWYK
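Giardia FBPA (40 nM reagent) was preincubated 10 min at RT with compound (up to 57.5 uM final), then substrate plus GAPDH/TPI/NAD/arsenate coupling system with diaphorase/resazurin was added; resorufin fluorescence (525/598 nm) was read after 20 min.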
Vaccinia Venus: vaccinia inhibition (Venus reporter) | Potency, µM (top dose mostly 36.5 µM), for the others: top-dose activity change, negative = inhibition, usual class: inhibitors | 0.46% of 330,000 active | AID 720580 | Vaccinia virus Venus reporter expression, fluorescence; calls by dose curve; tested in A549 cells; also: potency is read from the fitted curve at half-maximal effect; nearly all actives have a fitted effect of over 30% in size
Vaccinia mCherry: vaccinia inhibition (mCherry reporter). AID 720579. 0.63% of 310,000 active. Potency, µM (series often up to 36.5 µM), inactives show top-dose activity change, negative = inhibition, actives largely listed as inhibitors. Vaccinia virus mCherry reporter infection, fluorescence; calls by dose curve; tested in A549 cells; also: potency is read from the fitted curve at half-maximal effect; nearly all actives have a fitted effect of over 35% in size
FMDV inh: foot and mouth disease virus antiviral activity. FMDV antiviral cell-based qHTS. Potency, µM (doses to about 57.9 µM), for the others: at the highest dose activity change, negative = inhibition, hits mostly inhibitors. 1.2% of 410,000 active. AID 1159524; calls by dose curve; tested in HEK293T cells; also: read-out not given here; potency is read from the fitted curve at half-maximal effect; nearly all actives have a fitted effect of over 45% in size
HCMV inh: human cytomegalovirus inhibition | HFF cells, HCMV-luciferase reporter, 72 h; hits give low values | activity change, negative = inhibition, % at 57.5 µM | 4.5% of 410,000 active | AID 1259415; in the data active = activity change below about -60%; inconclusive = no clear call, values can overlap the other calls; inactive = above about -39%
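Two-dose cell screen: HFF monolayers treated with compounds and infected with luciferase-expressing HCMV at 1 PFU/cell, 72 h at 37C, then lysed for luciferase measurement.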
* = called active by the depositor; i = inactive; ? = inconclusive; . = no result given; [ ] = another dose, or the depositor's remark. Unless noted, calls follow the shape of the dose curve; as a rule, active = well fitted curve in the direction sought with a large enough effect; inconclusive = small, poorly fitted or top-dose-only effect, or another doubt; inactive = no such curve, though single readings can be large; an effect the other way counts as inactive or inconclusive. % is scaled to controls: 0 for no effect and ±100 for the full control effect.

SMILES	HCV inh	Giardia FBPA inh	Vaccinia Venus	Vaccinia mCherry	FMDV inh	HCMV inh
CCOc1ccc(C(=O)Nc2cccc(C(=O)O)c2)cc1Cl	12%	16%	-3%	i	8.9µM*	47
CCc1nnc(NC(=O)CN2CCN(Cc3cccc(F)c3)CC2)s1	1%	.	-9%	-13%	45%	5
CCCCCn1c(=O)[nH]c2cc(C(=O)N3CCN(c4ccc(C(C)=O)cc4)CC3)ccc2c1=O	7.9µM*	6%	-9%	i	?	-74*
COCC(C)N=C1NN=C(c2cc(C)n(Cc3ccccc3Cl)c2C)CS1 (stereo not given)	?	1%	.	.	-21%	-79*
CC12CCC(/C(=N/O)C1=O)C2(C)C (stereo not given)	.	-2%	.	.	.	.
c1nc(C2CCCCC2)cc2cc3c(cc12)OCO3	-14%	.	-14%	-1%	55%	44
CCCCn1c(=N)n(CC(O)COc2ccc(C)cc2)c2ccccc21 (stereo not given)	11µM*	-13%	.	.	?	-34
COc1cccc(N(C(=O)c2ccco2)c2nc(-c3sc(NC(=O)c4ccco4)nc3C)cs2)c1	4µM*	0%	?	?	-6%	?
O=C(NC1CCCCC1)N(Cc1cc2cc3c(cc2[nH]c1=O)OCCO3)C1CCCCC1	11µM*	-5%	.	.	-3%	-80*
Cc1c(Cl)cccc1NC(=S)NCCc1ccc(C(F)(F)F)cc1	11µM*	-4%	-18%	i	-22%	-33
CCCNC(=S)N1CCN(c2nc(C)nc3sc4c(c23)CCCC4)CC1	?	-4%	-23%	-11%	-28%	?
Cc1cc(F)ccc1S(=O)(=O)N1CCCOC1CNC(=O)C(=O)NCCc1c[nH]c2ccccc12 (stereo not given)	11µM*	1%	-19%	-15%	32µM*	-36
CN(CC(=O)Nc1ccccc1Br)C(=O)CCc1nc2ccccc2c(=O)[nH]1	12%	.	-15%	-19%	-4%	26
Cc1ccc(NS(=O)(=O)c2ccc3c(c2)CC(=O)N3)c(C)c1	9%	4%	1%	-21%	-20%	-33
Cc1cc2cc(CN(CC3CCCO3)C(=S)Nc3ccccc3)c(=O)[nH]c2cc1C (stereo not given)	?	-1%	?	-22%	-24%	-82*
C=CCN=C1NN=C(c2cc(C)n(CCOC)c2C)CS1	-4%	?	-5%	-2%	4.5µM*	-96*
Cc1ccc(C(O)c2ncc(-c3cccc4ccccc34)[nH]2)cc1F (stereo not given)	.	.	2%	3%	8%	13
CCC(C)n1c(=O)c2sccc2n2c(CCCC(=O)Nc3ccc(F)cc3)nnc12 (stereo not given)	.	.	-11%	-8%	-1%	-65*
Cc1cc(=O)[nH]c(SCC(=O)/C=C2\N(C)c3ccccc3C2(C)C)n1	-15%	-1%	128%	20%	-10%	?
CCCCn1nnnc1SCC(=O)NC1CCCCC1	9%	-2%	9%	-10%	17%	-99*
COc1cc(OC)c(NC(=O)C2=C(C)C(=O)OC23CCCCC3)cc1Cl	.	.	1%	1%	-9%	?
Cc1ccc(Cn2c(CO)cnc2SCc2cccc(F)c2)cc1	.	.	-11%	2%	-2%	-11
O=C(c1cc(Sc2cccc(Cl)c2)nc2ccccc12)N1CCN(c2ccccn2)CC1	10µM*	-3%	?	i	-24%	?
Fc1ccccc1-c1nc(N2CCN(c3cccc(Cl)c3)CC2)c2ccccc2n1	.	.	-8%	-12%	?	2
CN(CCNC(=O)C1CCCN(c2ncnc3c2nc2n3CCCCC2)C1)Cc1ccccc1 (stereo not given)	-23%	5%	.	.	-19%	-12
COC(=O)c1sccc1NC(=O)Nc1ccc(C)c(C)c1	-9%	.	.	.	-42%	22
NCCc1nnc(SCc2c(Cl)cccc2Cl)o1	7%	6%	.	.	-17%	-25
CCCc1nc(NCc2ccccn2)c2nnn(Cc3ccccc3F)c2n1	?	-2%	-23%	-9%	25µM*	-33
Cc1ccccc1C(=O)NCCN1CCC(n2c(=O)[nH]c3ccccc32)CC1	.	.	-10%	-8%	-17%	-8
COCCCNCCC(CCC(C)C)c1ccc2c(c1)OCO2 (stereo not given)	14µM*	-21%	-26%	-22%	19%	11
